Assay results reported in the supplement of paper PMC11537057.
Where a name gives a salt, the structure may show the parent alone. ± gives the standard deviation of the averaged measurements. Over roughly 1,700 compounds, “cell number in HSV-1-infected wells relative to infected DMSO wells (H2B-RFP signal)” has its median near 100; the highest 2% begin near 140. Only a selection was taken, and the highest values are over-represented in it overall.

System: A549 infected with HSV-1
Assay: cell number in HSV-1-infected wells relative to infected DMSO wells (H2B-RFP signal); higher = more surviving cells (uninfected or antiviral-protected wells give about 200%; low = toxicity)
Details: 10 µM; 48 h; MOI: 0.1
Procedure: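 Selleck FDA-approved library (L1300) screened in duplicate at 10 µM on A549 H2B-mRuby cells in 384-well plates, infected with HSV-1 strain 17 YFP-ICP4 at MOI 0.1 one hour before drug addition. Imaged after 2 days at 37°C. Cell growth (H2B-RFP) and infection (ICP4-YFP) are expressed as % of DMSO-treated wells. Hits: growth >90% and infection <20% of DMSO.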

| SMILES | cell number in HSV-1-infected wells |
| --- | --- |
| Cc1c(O)cccc1C(=O)N[C@@H](CSc1ccccc1)[C@H](O)CN1C[C@H]2CCCC[C@H]2C[C@H]1C(=O)NC(C)(C)C [Nelfinavir Mesylate] | 157 ± 33% |
| CC(C)(CO)C(O)C(=O)NCCC(=O)O [Calcium D-Panthotenate] | 118 ± 22% |
| N[C@@H](CS)C(=O)O [L-Cysteine HCl] | 129 ± 9.3% |
| CCCCS(=O)(=O)N[C@@H](Cc1ccc(OCCCCC2CCNCC2)cc1)C(=O)O [Tirofiban Hydrochloride] | 128 ± 12% |
| COc1ccc(C[C@H](N)C(=O)N[C@H]2[C@@H](O)[C@H](n3cnc4c(N(C)C)ncnc43)O[C@@H]2CO)cc1 [Puromycin 2HCl] | 41.2 ± 1.6% |
| Nc1ccn(C[C@@H](CO)OCP(=O)(O)O)c(=O)n1 [Cidofovir] | 164 ± 11% |
| Nc1ccn([C@H]2CC[C@@H](CO)O2)c(=O)n1 [Zalcitabine] | 105 ± 7% |
| Nc1ccn([C@@H]2O[C@H](CO)[C@@H](O)[C@@H]2O)c(=O)n1 [Cytarabine hydrochloride] | 51.7 ± 21% |
| Nc1ccn([C@@H]2O[C@H](CO)[C@@H](O)[C@@H]2O)c(=O)n1 [Cytarabine] | 44.2 ± 11% |
| Nc1c(Br)cc(Br)cc1CN[C@H]1CC[C@H](O)CC1 [Ambroxol] | 63.56 ± 0.013% |
| Nc1c(Br)cc(Br)cc1CN[C@H]1CC[C@H](O)CC1 [Ambroxol HCl] | 117 ± 21% |
| CC(C)C[C@H](NC(=O)[C@@H](NC(=O)c1cccc(-c2ccccc2)n1)[C@@H](C)O)B(O)O | 79.7 ± 13% |
| O=C1/C(=C2\Nc3ccc(S(=O)(=O)O)cc3C2=O)Nc2ccc(S(=O)(=O)O)cc21 [Indigo carmine] | 126 ± 4.3% |
| OC[C@@H](O)CN1CCN(c2ccccc2)CC1 [Levodropropizine] | 99.4 ± 1.6% |
| CCC1(c2c[nH]cn2)Cc2ccccc2C1 [Atipamezole hydrochloride] | 95.8 ± 8.9% |
| CCC1(c2c[nH]cn2)Cc2ccccc2C1 [Atipamezole] | 103 ± 19% |
| CCCCC(CC)COC(=O)C(C#N)=C(c1ccccc1)c1ccccc1 (stereo not given) [Octocrylene] | 115 ± 4.8% |
| CCOC(=O)[C@H]1O[C@@H]1C(=O)N[C@@H](CC(C)C)C(=O)NCCC(C)C [Aloxistatin] | 150.2 ± 0.33% |
| C[C@]1(COc2ccc(N3CCC(Oc4ccc(OC(F)(F)F)cc4)CC3)cc2)Cn2cc([N+](=O)[O-])nc2O1 [Delamanid] | 117 ± 18% |
| OC[C@@H](O)[C@H](O)[C@@H](O)CO [Xylitol] | 146 ± 3% |
| OC[C@@H](O)[C@@H](O)[C@H](O)[C@H](O)CO [D-Mannitol] | 107 ± 11% |
| OC[C@@H](O)[C@@H](O)[C@H](O)[C@@H](O)CO [Sorbitol] | 97.2 ± 17% |
| Cn1nnc(-c2ccc(-c3ccc(N4C[C@H](CO)OC4=O)cc3F)cn2)n1 [Tedizolid] | 104 ± 5.8% |

| SMILES | cell number in HSV-1-infected wells |
| --- | --- |
| CCCCCCCCCCCCCCCC(=O)O[C@@H]1[C@@H](O)[C@@H](O)[C@@H]([C@H](NC(=O)[C@@H]2C[C@@H](CCC)CN2C)[C@H](C)Cl)O[C@@H]1SC [Clindamycin palmitate HCl] | 85.3 ± 3.2% |
| Cc1cc(-c2ccccc2)nnc1NCCN1CCOCC1 [Minaprine dihydrochloride] | 94.3 ± 12% |
| CN1CCC(=C2c3ccccc3CCn3c(C=O)cnc32)CC1 [Alcaftadine] | 127.9 ± 0.97% |
| Cc1ccccc1-c1cc(N2CCN(C)CC2)ncc1N(C)C(=O)C(C)(C)c1cc(C(F)(F)F)cc(C(F)(F)F)c1 [Netupitant] | 146 ± 30% |
| CCOC(=O)CCC(=O)O[C@H]1[C@H](O[C@@H]2[C@@H](C)[C@H](O[C@H]3C[C@@](C)(OC)[C@@H](O)[C@H](C)O3)[C@@H](C)C(=O)O[C@H](CC)[C@@](C)(O)[C@H](O)[C@@H](C)C(=O)[C@H](C)C[C@@]2(C)O)O[C@H](C)C[C@@H]1N(C)C [Erythromycin Ethylsuccinate] | 118 ± 17% |
| C[C@@H](O)[C@@H]1NC(=O)[C@H](CCCCN)NC(=O)[C@@H](Cc2c[nH]c3ccccc23)NC(=O)[C@H](Cc2ccccc2)NC(=O)[C@@H](NC(=O)[C@H](N)Cc2ccccc2)CSSC[C@@H](C(=O)N[C@H](CO)[C@@H](C)O)NC1=O [Octreotide Acetate] | 96.3 ± 13% |
| CC(O)C(=O)O.N (stereo not given) [Ammonium lactate] | 91.3 ± 9.4% |
| CCn1c(=O)c(-c2cc[nH]n2)cc2c(C)nc(N)nc21 | 79.6 ± 6.9% |
| CC1(C)S[C@@H]2[C@H](NC(=O)[C@H](N)c3ccccc3)C(=O)N2[C@H]1C(=O)OCOC(=O)[C@@H]1N2C(=O)C[C@H]2S(=O)(=O)C1(C)C [Sultamicillin] | 104 ± 5.9% |
| COc1cc(S(=O)(=O)O)ccc1O [Sulfogaiacol] | 98.6 ± 40% |
| O=C(Nc1nc2cccc(-c3ccc(CN4CCS(=O)(=O)CC4)cc3)n2n1)C1CC1 [Filgotinib (GLPG0634)] | 76.8 ± 6.2% |
| Nc1nc2c(ncn2COCCO)c(=O)[nH]1 [Aciclovir] | 225 ± 2.6% |
| C=C1[C@H](CO)[C@@H](O)C[C@@H]1n1cnc2c(=O)[nH]c(N)nc21 [Entecavir Hydrate] | 150 ± 12% |
| O=c1[nH]cnc2c1ncn2[C@H]1CC[C@@H](CO)O1 [Didanosine] | 99.6 ± 8.7% |
| CC(C)[C@H](N)C(=O)OCCOCn1cnc2c(=O)nc(N)[nH]c21 [Valaciclovir HCl] | 167 ± 22% |
| O=c1[nH]cnc2c1ncn2[C@@H]1O[C@H](CO)[C@@H](O)[C@H]1O [Inosine] | 126 ± 7.8% |
| Nc1nc2c(ncn2COC(CO)CO)c(=O)[nH]1 [Ganciclovir] | 192.4 ± 0.4% |
| C=C1[C@H](CO)[C@@H](O)C[C@@H]1n1cnc2c(=O)[nH]c(N)nc21 [Entecavir] | 130 ± 39% |
| CS(=O)(=O)Nc1cc2occ(NC=O)c(=O)c2cc1Oc1ccccc1 [Iguratimod] | 108 ± 15% |
| CC(C)OC(=O)CCC/C=C\C[C@@H]1[C@@H](/C=C/[C@@H](O)COc2cccc(C(F)(F)F)c2)[C@H](O)C[C@@H]1O [Travoprost] | 39.8 ± 12% |
| C[C@@H](O)[C@H]1C(=O)N2C(C(=O)[O-])=C(SC3Cn4cnc[n+]4C3)[C@H](C)[C@H]12 (stereo not given in full) [Biapenem] | 91.1 ± 10% |
| O=C(O)C(=O)O.[NH-][C@@H]1CCCC[C@H]1[NH-].[Pt+2] [Oxaliplatin] | 64.1 ± 10% |
